Laboratory results reported in PubChem BioAssay (NCATS).
Records with an inconclusive call do not appear. Entries that show only a call come without a potency. Active and inactive are the calls of the source. Unless noted, calls come from the whole dose curve; as a rule, active = well fitted curve in the direction sought with a large enough effect; inconclusive = small, poorly fitted or top-dose-only effect, or another doubt; inactive = no such curve, though single readings can be large; an effect the other way counts as inactive or inconclusive.

Experiments:
[1] = target: Calcium and integrin-binding protein 1 (Homo sapiens) (UniProt Q99828); test: Primary qHTS for Identification of Calcium Integrin Binding Protein 1 (CIB1) Competitor (AID 1508620); details: CIB1-GST / FITC-alphaIIb peptide fluorescence polarization; series mostly up to 57.7 µM;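 note: GST tagged CIB1 binding a fluorescein labelled alphaIIb integrin peptide tracer; top concentration of the series differs between compounds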
Chain of Calcium and integrin-binding protein 1 (Homo sapiens) (Q99828 whole entry, looked up): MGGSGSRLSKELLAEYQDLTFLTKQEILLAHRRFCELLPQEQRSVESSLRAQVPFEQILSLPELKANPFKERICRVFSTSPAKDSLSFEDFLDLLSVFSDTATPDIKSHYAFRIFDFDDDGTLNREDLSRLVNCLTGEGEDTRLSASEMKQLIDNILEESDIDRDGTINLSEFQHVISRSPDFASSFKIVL
Method in brief: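 CIB1-GST (1 uM final) and compound incubated 15 min at room temperature before adding FITC-alphaIIb peptide tracer (100 nM final). Competition for binding read by fluorescence polarization (ex 480, em 540) after another 15 min at room temperature.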

[2] = target: Cytochrome P450 2D6 (Homo sapiens) (UniProt P10635); test: Cytochrome P450 family 2 subfamily D member 6 (CYP2D6) small molecule antagonists: luciferase biochemical (cell-free) qHTS assay (AID 1645840; active = well fitted curve in the direction sought with a large enough effect in the repeat runs; an effect the other way counts as inactive or inconclusive; note: nearly all actives have a fitted effect of over 55% in size; note: potency is the fitted concentration of half-maximal effect); details: P450-Glo CYP2D6 enzyme, luciferin luminescence, 1 h; series mostly up to 57.4 µM
Chain of Cytochrome P450 2D6 (Homo sapiens) (P10635 whole entry, looked up): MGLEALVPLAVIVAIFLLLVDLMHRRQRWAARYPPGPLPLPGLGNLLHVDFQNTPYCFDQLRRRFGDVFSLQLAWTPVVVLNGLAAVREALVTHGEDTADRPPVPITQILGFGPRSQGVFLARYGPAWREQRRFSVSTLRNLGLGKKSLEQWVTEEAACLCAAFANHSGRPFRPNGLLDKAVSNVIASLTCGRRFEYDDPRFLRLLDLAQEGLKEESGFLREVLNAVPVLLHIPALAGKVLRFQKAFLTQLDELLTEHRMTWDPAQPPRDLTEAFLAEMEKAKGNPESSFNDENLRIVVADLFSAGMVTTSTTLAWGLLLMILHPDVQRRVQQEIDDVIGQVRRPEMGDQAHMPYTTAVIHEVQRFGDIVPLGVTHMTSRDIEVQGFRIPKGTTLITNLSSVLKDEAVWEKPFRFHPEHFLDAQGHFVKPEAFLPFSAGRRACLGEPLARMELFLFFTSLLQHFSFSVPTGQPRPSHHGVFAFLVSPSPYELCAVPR
Method in brief: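 P450-Glo luminescent screen: recombinant CYP2D6 enzyme–proluciferin substrate mix preincubated with compound 10 min at room temperature, then NADPH regeneration added for 1 h at room temperature. Detection reagent added for 20 min; luciferin light read as relative luminescence units.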

[3] = target: Cytochrome P450 2C9 (Homo sapiens) (UniProt P11712); test: Cytochrome P450 family 2 subfamily C member 9 (CYP2C9) small molecule antagonists: luciferase biochemical (cell-free) qHTS assay (AID 1645842; active = well fitted curve in the direction sought with a large enough effect in the repeat runs; an effect the other way counts as inactive or inconclusive; note: nearly all actives have a fitted effect of over 55% in size; note: potency is the fitted concentration of half-maximal effect); details: P450-Glo CYP2C9 enzyme assay, luciferin luminescence; series mostly up to 57.4 µM
Chain of Cytochrome P450 2C9 (Homo sapiens) (P11712 whole entry, looked up): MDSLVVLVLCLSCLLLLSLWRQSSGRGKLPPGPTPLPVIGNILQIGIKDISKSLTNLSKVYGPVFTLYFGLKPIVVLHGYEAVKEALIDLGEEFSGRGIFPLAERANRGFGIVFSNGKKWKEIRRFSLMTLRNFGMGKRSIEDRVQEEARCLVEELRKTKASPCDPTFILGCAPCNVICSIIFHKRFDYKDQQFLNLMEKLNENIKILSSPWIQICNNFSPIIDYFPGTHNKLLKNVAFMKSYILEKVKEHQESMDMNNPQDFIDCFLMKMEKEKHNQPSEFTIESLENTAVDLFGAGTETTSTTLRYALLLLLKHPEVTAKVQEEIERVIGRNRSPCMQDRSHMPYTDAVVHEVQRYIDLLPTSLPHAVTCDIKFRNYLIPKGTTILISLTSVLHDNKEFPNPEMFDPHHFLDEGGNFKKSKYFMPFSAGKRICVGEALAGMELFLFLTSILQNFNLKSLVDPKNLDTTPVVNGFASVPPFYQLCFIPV
Method in brief: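 Luminescence, after 20 min with luciferin detection reagent, reflected CYP2C9 turnover during a 1 h NADPH-driven reaction at 37C. Enzyme-substrate mix contained 0.4% bovine serum albumin and was preincubated with compound 10 min at room temperature.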

[4] = Primary qHTS for inhibitors of nuclear receptor binding SET domain protein 2 (NSD2) in an isogenic RCH-ACV NSD2 p.E1099K mutant (9B) (AID 1645876); details: RCH-ACV NSD2 E1099K (9B) viability, CellTiter-Glo, 72 h; series mostly up to 44.9 µM; note: nearly all actives have a fitted effect of over 70% in size
[5] = Primary qHTS for inhibitors of nuclear receptor binding SET domain protein 2 (NSD2) in an RCH-ACV wild type WT cells (2C) (AID 1645877); details: RCH-ACV (leukaemia line) NSD2 WT (2C) viability, CellTiter-Glo, 72 h; series mostly up to 44.9 µM; note: nearly all actives have a fitted effect of over 70% in size
[6] = target: Cytochrome P450 3A4 (Homo sapiens) (UniProt P08684); test: Cytochrome P450 family 3 subfamily A member 4 (CYP3A4) small molecule antagonists: luciferase qHTS assay (AID 1645841; active = well fitted curve in the direction sought with a large enough effect in the repeat runs; an effect the other way counts as inactive or inconclusive; note: nearly all actives have a fitted effect of over 45% in size; note: potency is the fitted concentration of half-maximal effect); details: P450-Glo CYP3A4 enzyme assay, luciferin luminescence; series mostly up to 57.4 µM
Chain of Cytochrome P450 3A4 (Homo sapiens) (P08684 whole entry, looked up): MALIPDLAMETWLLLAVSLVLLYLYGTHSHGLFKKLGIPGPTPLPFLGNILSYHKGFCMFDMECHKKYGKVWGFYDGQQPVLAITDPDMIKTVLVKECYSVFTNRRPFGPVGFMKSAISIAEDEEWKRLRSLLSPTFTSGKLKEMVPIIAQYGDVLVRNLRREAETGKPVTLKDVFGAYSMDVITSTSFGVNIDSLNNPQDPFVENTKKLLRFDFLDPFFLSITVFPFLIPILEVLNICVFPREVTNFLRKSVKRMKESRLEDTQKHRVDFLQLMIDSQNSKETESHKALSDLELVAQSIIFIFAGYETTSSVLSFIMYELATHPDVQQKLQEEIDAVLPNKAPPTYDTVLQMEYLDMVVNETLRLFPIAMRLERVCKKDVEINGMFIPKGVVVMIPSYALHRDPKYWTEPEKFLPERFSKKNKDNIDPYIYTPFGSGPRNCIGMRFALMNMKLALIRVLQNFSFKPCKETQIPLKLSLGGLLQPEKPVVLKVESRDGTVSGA
Method in brief: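 Luminescent CYP3A4 activity readout: compounds plus enzyme-substrate mix 10 min at room temperature, reaction started with NADPH regenerating system for 1 h, stopped with detection reagent, read after 20 min. Ketoconazole served as control.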

[7] = target: N-terminal Xaa-Pro-Lys N-methyltransferase 1 (Homo sapiens) (UniProt Q9BV86); test: Confirmatory qHTS for Inhibitors of N-terminal methyltransferase 1 (NTMT1): MTaseGlo Assay (AID 1645874); details: NTMT1 enzyme, MTase-Glo SAH luminescence; series mostly up to 51.5 µM;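 note: luminescence from SAH made as NTMT1 methylates SPKRIA peptide using SAM; nearly all actives have a fitted effect of over 65% in size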
Chain of N-terminal Xaa-Pro-Lys N-methyltransferase 1 (Homo sapiens) (Q9BV86 whole entry, looked up): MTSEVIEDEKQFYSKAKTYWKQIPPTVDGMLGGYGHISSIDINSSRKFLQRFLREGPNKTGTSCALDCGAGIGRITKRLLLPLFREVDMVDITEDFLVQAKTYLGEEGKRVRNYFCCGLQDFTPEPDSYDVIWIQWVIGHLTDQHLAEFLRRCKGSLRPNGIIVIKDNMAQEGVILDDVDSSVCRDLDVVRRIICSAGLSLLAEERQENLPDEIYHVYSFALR
Method in brief: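 Luminescent MTase-Glo read-out of SAH. 125 nM NTMT1, 100 uM SAM, 1 uM SPKRIA substrate, 30 min RT reaction after 15 min compound preincubation. Normalized to no-enzyme and DMSO controls; Hill fit.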

Structure (SMILES) | Potency [1] | Potency [2] | Potency [3] | Potency [4] | Potency [5] | Potency [6] | Potency [7]
COc1ccc(CC(=O)NCc2ccccc2-c2ccccc2C(=O)NCCc2cccnc2)cc1 | inactive | 10.7 µM (active) | 2.68 µM (active) | inactive | inactive | – | –
Cc1ccc2[nH]c(=O)c(C3=NN(C(=O)CCC(=O)O)C(c4ccc(Br)cc4)C3)c(-c3ccccc3)c2c1 (stereo unspecified) | inactive | inactive | 26.8 µM (active) | inactive | inactive | – | –
Cc1ccc(Cl)cc1N(CC(=O)Nc1c(F)cccc1F)S(C)(=O)=O | inactive | inactive | 1.2 µM (active) | inactive | inactive | – | –
CCOC(=O)CSc1nc2c(sc3ccccc32)c(=O)n1CCCN1CCCC1 | inactive | 0.849 µM (active) | 13.5 µM (active) | inactive | inactive | – | –
COc1ccc(-n2[nH]c3c(cnc4ccccc43)c2=O)cc1 | inactive | inactive | inactive | inactive | inactive | – | –
COC(=O)C(CC1CCCC1)c1ccc(S(C)(=O)=O)cc1 (stereo unspecified) | inactive | 12 µM (active) | 4.77 µM (active) | inactive | inactive | – | –
CN[C@H](CNC(=O)N1CCC[C@@H]([C@@H](OCCNC(=O)OC)c2cccc(Cl)c2)C1)C[C@H]1CCCOC1 | inactive | 19 µM (active) | inactive | inactive | inactive | – | –
c1cc(-c2cc(C3CCNCC3)[nH]n2)ccn1 | inactive | 15.1 µM (active) | inactive | inactive | inactive | – | –
CCCC(=O)Nc1cccc(NC(=O)c2ccccc2Br)c1 | inactive | inactive | inactive | inactive | inactive | – | –
CC(C(=O)Nc1cc(C#N)ccc1CCCC(=O)O)c1ccc(F)c2ccccc12 (stereo unspecified) | inactive | inactive | 0.536 µM (active) | inactive | inactive | – | –
CCOc1ncc(S(=O)(=O)N2CCN(CC)CC2)cc1-c1nc2c(CC)n(CCOC)nc2c(=O)[nH]1 | inactive | inactive | 10.7 µM (active) | inactive | inactive | – | –
CN1CCN(c2nc(-c3ccc(C(=O)NC4(C(=O)NCC#N)CCCCC4)cc3)cs2)CC1 | inactive | inactive | 12 µM (active) | inactive | inactive | – | –
COc1ccc(OC)c(C2C(C#N)=C(N)Oc3n[nH]c(-c4ccc5ccccc5c4)c32)c1 (stereo unspecified) | inactive | 7.56 µM (active) | 10.7 µM (active) | inactive | inactive | – | –
CCC(C)C(N)C(=O)NCCN1CCOCC1 (stereo unspecified) | inactive | inactive | inactive | inactive | inactive | – | –
COc1ccc(Oc2c(Cl)cnn(C3c4ccccc4-c4ccccc43)c2=O)cc1 | inactive | inactive | 9.52 µM (active) | inactive | – | – | –
CCOC(=O)C(CCc1ccccc1)NC1CCCN2CCCC(C(=O)O)N2C1=O (stereo unspecified) | inactive | inactive | inactive | inactive | inactive | – | –
Cc1nc2cc(-c3cc(F)cc(C#N)c3)ccc2s1 | inactive | inactive | 10.7 µM (active) | inactive | inactive | – | –
CC(=O)N[C@H](Cc1c[nH]c2ccccc12)C(=O)OCc1cc(C(F)(F)F)cc(C(F)(F)F)c1 | inactive | 19 µM (active) | 1.9 µM (active) | inactive | inactive | – | –
Cc1nc2ccccc2c(-c2ccc3c4c(ccnc24)CCO3)c1[C@H](OC(C)(C)C)C(=O)O | inactive | inactive | inactive | inactive | inactive | – | –
O=C(O)[C@H](Cc1ccccc1)Oc1ccc(-c2ccccc2)cc1 | inactive | inactive | 9.52 µM (active) | inactive | inactive | – | –

Structure (SMILES) | Potency [1] | Potency [2] | Potency [3] | Potency [4] | Potency [5] | Potency [6] | Potency [7]
CN(C)c1ccc(C2O[C@@H](c3ccccc3)C[C@H](c3ccccc3)O2)cc1 (stereo partly specified) | inactive | inactive | 15.1 µM (active) | inactive | inactive | – | –
CNC(C)C(=O)NC(C(=O)N1CCCC1C(=O)Nc1cccc2ncccc12)C(C)C (stereo unspecified) | inactive | inactive | inactive | inactive | inactive | – | –
N#Cc1cc(-c2n[nH]c(-c3ccncc3)n2)ccn1 | inactive | inactive | 1.51 µM (active) | inactive | inactive | – | –
N[C@@H](CCNCc1ccc(Cl)cc1)C(=O)N1CCCCC1 | inactive | 10.7 µM (active) | inactive | inactive | inactive | – | –
Cc1cn(C[C@H](N)C(=O)O)c(=O)n(Cc2ccsc2C(=O)O)c1=O | inactive | inactive | inactive | inactive | inactive | – | –
Cc1oc(S(=O)(=O)N2CCCCC2)cc1NC(=O)Nc1ccccc1 | inactive | 12 µM (active) | 6.01 µM (active) | inactive | inactive | – | –
Cc1ccc2nc(NC(=O)CSc3nc4c(c(=O)n3-c3ccc(F)cc3)SCC4)sc2c1 | inactive | inactive | 3.38 µM (active) | inactive | inactive | – | –
Nc1ncnc2c1ncn2[C@H]1O[C@@H](C(=O)N2CCN(CC(=O)Nc3cccc4c3CNC4=O)CC2)[C@H](O)[C@@H]1O | inactive | inactive | inactive | inactive | inactive | – | –
Nc1c(-c2ccccc2)nc(Cl)c2c(O)n[nH]c(=O)c12 | inactive | inactive | 10.7 µM (active) | inactive | inactive | – | –
Oc1ccc(CC2NCCc3cc(O)c(O)cc32)cc1 (stereo unspecified) | inactive | inactive | inactive | inactive | inactive | – | –
CC1(C)CC(NC(=O)C(=O)Nc2ccc(Cl)cc2)CC(C)(C)N1 | inactive | inactive | inactive | inactive | inactive | – | –
O=C(O)c1cc(C(F)(F)F)ccc1N1CC[C@H](OCc2ccccn2)C1 | inactive | inactive | 19 µM (active) | inactive | inactive | – | –
CCCCNc1nc(N)c2[nH]c(=O)n(Cc3ccc(OCCN(C)C)nc3)c2n1 | inactive | inactive | inactive | inactive | inactive | – | –
COc1ccccc1Oc1c(NS(=O)(=O)c2ccc(C)cn2)nc(-c2ccncc2)nc1OC | inactive | inactive | 26.8 µM (active) | inactive | inactive | – | –
Cc1c(C)c(NCC(=O)N(C)C2CCN(Cc3ccc(C(N)=O)cc3)CC2)c(C)c(C)c1N | inactive | 21.3 µM (active) | 7.56 µM (active) | inactive | inactive | – | –
CCCCS(=O)(=O)NC(Cc1ccc(OCCCCC2CCNCC2)cc1)C(=O)O (stereo unspecified) | inactive | inactive | inactive | inactive | inactive | – | –
COc1ccnc(CCc2nc3ncccc3[nH]2)c1 | inactive | inactive | inactive | inactive | inactive | – | –
CCC(C)(C)C1CCc2c(sc(NC(=O)c3ccc(Br)cc3)c2C#N)C1 (stereo unspecified) | inactive | inactive | inactive | inactive | inactive | – | –
CC(=O)Nc1cccc2c1c(Sc1ccc(Cl)cc1)c(C)n2CC(=O)O | inactive | inactive | 13.5 µM (active) | inactive | inactive | – | –
Cc1ccccc1-c1cc(N2CCN(C)CC2)ncc1N(C)C(=O)C(C)(C)c1cc(C(F)(F)F)cc(C(F)(F)F)c1 | inactive | 15.1 µM (active) | 16.9 µM (active) | inactive | inactive | – | –

Structure (SMILES) | Potency [1] | Potency [2] | Potency [3] | Potency [4] | Potency [5] | Potency [6] | Potency [7]
CCCC(C(=O)O)c1c(C)nc2ccc(Cl)cc2c1-c1ccccc1 (stereo unspecified) | inactive | inactive | 21.3 µM (active) | inactive | inactive | – | –
O=C(O)CC1CCC(c2ccc(NC(=O)c3nnc(Nc4ccc(F)c(F)c4)o3)cc2)CC1 (stereo unspecified) | inactive | inactive | inactive | inactive | inactive | – | –
Cc1cc(Cn2cnc3c2CC(C(=O)O)N(C(=O)C(c2ccccc2)c2ccccc2)C3)ccc1N(C)C (stereo unspecified) | inactive | inactive | inactive | inactive | inactive | – | –
COc1cccc(OC)c1-c1nc(C(=O)N[C@@H](CC(C)C)C(=O)O)cn1-c1ccnc2cc(Cl)ccc12 | inactive | inactive | inactive | inactive | inactive | – | –
CNC(=O)c1ccc2c(c1)CCO[C@H]2CCN1CCN(c2ccc(C(N)=O)cc2)CC1 | inactive | inactive | inactive | inactive | inactive | – | –
Cn1c2ccc(NC(=O)c3ccccc3)cc2c(=O)n2nc(C(=O)O)cc12 | inactive | inactive | inactive | inactive | inactive | – | –
Cn1cc(CCn2cnc(-c3cnn(C)c3)c2-c2ccc(C#N)cc2)cn1 | inactive | inactive | inactive | inactive | inactive | – | –
N#Cc1cccc(-c2nc(-c3cccnc3)no2)c1 | inactive | 2.62 µM (active) | 4.65 µM (active) | inactive | inactive | – | –
CNc1nc(Nc2cn(C(C)(C)C#N)nc2C)ncc1C(F)(F)F | inactive | inactive | 7.56 µM (active) | inactive | inactive | – | –
Nc1nc(COC(=O)c2ccc([N+](=O)[O-])cc2)nc(Nc2ccccc2)n1 | inactive | inactive | 21.3 µM (active) | inactive | inactive | – | –
COc1cccc(OC)c1-c1ccc(C[C@H](NC(=O)c2c(Cl)cccc2Cl)C(=O)O)cc1 | inactive | inactive | 13.5 µM (active) | inactive | inactive | – | –
Cc1cccc(NC(=O)CN2CCC(c3ccccn3)CC2)c1 | inactive | 13.5 µM (active) | 3.38 µM (active) | inactive | inactive | – | –
Cc1cc(-c2nncc3c(C(C)(C)C)c(OCc4ncnn4C)nn23)no1 | inactive | inactive | 3.01 µM (active) | inactive | inactive | – | –
O=C(NC1CCN(CC(F)(F)F)CC1)c1ccc(-c2cccc(F)c2)nc1 | inactive | inactive | inactive | inactive | inactive | – | –
CCNC(=O)C1CC(F)(c2ccc(CN3CCCC3)c(F)c2)C1 (stereo unspecified) | – | – | – | – | – | inactive | –
Cc1ccc(-c2c(-c3nn(C)c4ncnc(N5CCC(N6CCCCC6)C5)c34)cnn2C)cc1 (stereo unspecified) | – | – | – | – | – | 0.12 µM (active) | –
COc1cccc(C(=O)NCCNc2nc3cc(C)cc(C)c3cc2C#N)c1 | – | – | – | – | – | – | inactive
COc1ccc(-n2c(=O)[nH]c3cc(C(=O)NCc4ccc(Cl)cc4)sc3c2=O)nc1OC | inactive | – | 9.52 µM (active) | inactive | inactive | – | –
